The campaign covered roughly 310,000 compounds. About 2,200 (0.71%) showed an effect of 50% or more. The effect is printed as a negative number. This excerpt belongs to a sample that is enriched for strong results.

This test deals with human ether-à-go-go-related gene (hERG) potassium channel (human, UniProt Q12809). In words: primary screen, population patch clamp on CHO cells stably expressing hERG; higher = less effect of the substance.
Sequence of human ether-à-go-go-related gene (hERG) potassium channel (Q12809 whole entry, looked up): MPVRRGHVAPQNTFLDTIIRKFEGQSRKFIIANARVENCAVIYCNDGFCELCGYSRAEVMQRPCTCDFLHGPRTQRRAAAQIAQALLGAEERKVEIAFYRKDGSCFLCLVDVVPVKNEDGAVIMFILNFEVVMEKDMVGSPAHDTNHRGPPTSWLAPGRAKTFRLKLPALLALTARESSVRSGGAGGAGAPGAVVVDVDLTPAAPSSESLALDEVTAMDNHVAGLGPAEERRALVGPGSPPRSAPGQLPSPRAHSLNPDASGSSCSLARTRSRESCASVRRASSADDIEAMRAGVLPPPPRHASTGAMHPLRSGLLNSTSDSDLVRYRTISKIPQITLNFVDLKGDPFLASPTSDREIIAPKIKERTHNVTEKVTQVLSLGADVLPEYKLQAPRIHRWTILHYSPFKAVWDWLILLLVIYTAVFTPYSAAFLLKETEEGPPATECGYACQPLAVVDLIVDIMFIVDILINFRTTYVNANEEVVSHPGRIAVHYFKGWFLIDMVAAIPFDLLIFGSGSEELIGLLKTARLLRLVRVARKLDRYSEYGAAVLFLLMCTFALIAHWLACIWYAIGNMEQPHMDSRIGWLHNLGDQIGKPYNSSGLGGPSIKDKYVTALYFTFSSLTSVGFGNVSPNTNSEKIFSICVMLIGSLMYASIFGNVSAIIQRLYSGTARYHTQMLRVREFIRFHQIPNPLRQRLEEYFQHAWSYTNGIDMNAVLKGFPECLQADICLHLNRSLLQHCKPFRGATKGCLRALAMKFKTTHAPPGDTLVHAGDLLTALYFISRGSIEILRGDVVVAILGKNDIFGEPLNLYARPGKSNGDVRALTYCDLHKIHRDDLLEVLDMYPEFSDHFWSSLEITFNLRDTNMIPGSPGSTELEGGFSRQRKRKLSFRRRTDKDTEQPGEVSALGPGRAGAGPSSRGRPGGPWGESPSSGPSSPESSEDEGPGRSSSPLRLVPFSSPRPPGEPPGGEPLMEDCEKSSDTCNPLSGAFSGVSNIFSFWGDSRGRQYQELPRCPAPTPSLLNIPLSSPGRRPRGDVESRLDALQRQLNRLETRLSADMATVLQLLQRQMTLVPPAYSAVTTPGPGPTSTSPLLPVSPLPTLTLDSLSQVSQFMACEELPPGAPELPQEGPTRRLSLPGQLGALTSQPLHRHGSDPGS
On to `COc1ccc(CCNCC(O)COc2cccc(Br)c2)cc1OC` (centres unmarked), for which the “hERG current change (%, negative = inhibition) at 1uM” value turned out to be -39.5%. For the compound `Cl.Nc1nc(N2CCCCC2)nc2ccccc12`, the “hERG current change (%, negative = inhibition) at 1uM” value is given as -15.9%. The same measure for `O=C(CSc1ccc(-c2cccnc2)nn1)N1CCCCC1`: 14.1%; for `O=C(Nc1ccc2nc3n(c(=O)c2c1)CCCCC3)c1ccccc1[N+](=O)[O-]`: 14.6%; for `CCN(CC)S(=O)(=O)c1cc(C)ccc1NC(=S)Nc1cccnc1`: 3.41%. The value for `Cc1ccc(CN2C3CCCC2CC(NC(=O)c2ccc(F)cc2)C3)cc1` (centres unmarked) was -77%; that for `Cc1ccc(CN2C3CCCC2CC(NC(=O)Nc2cccc(F)c2)C3)cc1` (centres unmarked) was -85.2%. The value for `CCN1CCCC1Cn1cnc2c([nH]c3ccc(Cl)cc32)c1=O` (centres unmarked) was -69.4%; that for `O=C(CN1CCN(C/C=C/c2ccccc2)CC1)NC(=O)NC1CCCCC1` was -69.7%. For `CCN1CCN(C(CNS(=O)(=O)c2ccc(Cl)cc2)c2cccnc2)CC1` (centres unmarked), the “hERG current change (%, negative = inhibition) at 1uM” value was -10.6%. The value for `COc1cc(/C=C2/C(=O)NN(c3ccc(F)cc3)C2=O)cc([N+](=O)[O-])c1O` was 8.07%. The same measure for `OCCC1CN(Cc2cccc(-c3ccco3)c2)CCN1Cc1ccsc1` (centres unmarked): -17.3%; for `CCOc1ccc(C(C)NC(=O)Cc2ccccc2)cc1OCC` (centres unmarked): 10.8%; for `Cc1ccc2oc(C(=O)Nc3ccc(S(=O)(=O)Nc4onc(C)c4C)cc3)cc(=O)c2c1`: 15.4%. The same measure for `CC1CN(CCCCOc2ccc(F)cc2)CC(C)O1.O=C(O)C(=O)O` (centres unmarked): -4.39%; for `Cc1ccc(C(=O)N2NC(c3ccc(F)cc3)C3C(=O)N(c4ccc(C)c(C)c4)C(=O)C32)cc1` (centres unmarked): 10.6%; for `CCN(CC)C(=O)CN1CCC(c2nc3cc(C)c(C)cc3[nH]2)CC1`: 11.1%.

Regarding `Cc1ccc(-n2c(-c3ccccc3)c[n+]3c2CCc2ccccc2-3)c(C)c1.[Br-]`, the “hERG current change (%, negative = inhibition) at 1uM” value is reported as -82.5%.

As for `CCN1CCN(CCCNC(=O)CCC(=O)N2CCOc3ccc(Cl)cc32)CC1`, the “hERG current change (%, negative = inhibition) at 1uM” value came out at 6.48%. The value for `Cc1ccc(NC(=O)CSc2nnc(-c3ccco3)o2)c(C)c1` was 17.5%.

Regarding `COc1ccc(Cl)cc1N/C(N)=N/c1nc(C)cc(=O)[nH]1`, the “hERG current change (%, negative = inhibition) at 1uM” value is 12.3%. The same measure for `O=C(NCCc1nc2ccccc2[nH]1)/C(=C/c1ccc2c(c1)OCO2)NC(=O)c1ccccc1Cl`: -49.9%. The value for `CCn1c(/C=C/Nc2ccccc2)[n+](CC)c2cc(Cl)c(Cl)cc21.[I-]` was -87.2%; that for `COC(=O)c1ccc(CS(=O)(=O)c2ccccc2C)o1` was 2.66%; that for `O=C(N/C(=C\c1ccc(Cl)cc1)C(=O)N1CCOCC1)c1ccc([N+](=O)[O-])cc1` was -88.2%. Regarding `Nc1ccc(O)cc1`, the “hERG current change (%, negative = inhibition) at 1uM” value stood at 10.2%. The same measure for `COC(=O)/C=c1/s/c(=C(/C#N)C(=O)N2CCCCC2)n(-c2ccccc2)c1=O`: 9.76%; for `CC(OC(=O)CCCC(=O)Nc1ccc(F)cc1)C(=O)c1ccccc1` (centres unmarked): 12.7%; for `Cn1c(=NC(=O)C2CC2)sc2cccc(F)c21`: 1.19%.

With `CC(Oc1ccc(Cl)cc1)C(=O)OCC(=O)Nc1ncc(Cl)cc1Cl` (centres unmarked), the “hERG current change (%, negative = inhibition) at 1uM” value was 3.29%. The value for `Cc1onc(-c2c(Cl)cccc2Cl)c1C(=O)Nc1ccc(Cl)cn1` was 11.3%; that for `CC(=O)N1CCN(CC(=O)Nc2ccccc2Sc2ccccc2)CC1` was -29.8%. Take `O=C(NCCCN1CCOCC1)C1(c2ccccc2)CCOCC1`: the “hERG current change (%, negative = inhibition) at 1uM” value is 19.2%. The same measure for `COc1ccc(OCCN2CCN(C(=O)c3ccc(OC)c(OC)c3)CC2)cc1`: -35.6%. Turning to `COC(=O)C(C)Sc1nc2c(c(=O)[nH]c(=O)n2C)n1CCCc1ccccc1` (centres unmarked), the “hERG current change (%, negative = inhibition) at 1uM” value is -70.1%.

Take `Cn1c(SCC(=O)N/N=C/C=C\c2ccco2)nc2ccccc21`: the “hERG current change (%, negative = inhibition) at 1uM” value was -13.7%.

On to `COc1ccc(C(=O)N2CCC(C(=O)c3c(C)cc(C)cc3C)CC2)cc1`, for which the “hERG current change (%, negative = inhibition) at 1uM” value worked out at -8.27%. The value for `CN1C[C@H](CNC(=O)OCc2ccccc2)C[C@@H]2c3cccc4c3c(cn4C)C[C@H]21` was -1.63%; that for `CN=C1S/C(=C\c2ccc(O)c(OC)c2)C(=O)N1C` was 14%; that for `CCC(=O)Nc1ccc2oc(-c3ccccc3Br)nc2c1` was 9.07%. The value for `CSc1nnc2c3ccccc3n(Cc3ccccc3)c2n1` was 19.2%. The same measure for `C=CCc1ccccc1OCC(O)CN1CCN(c2ccccc2OC)CC1.Cl` (centres unmarked): -52.3%.

On to `CCN(CC)c1nc2ccccc2c(N)c1-c1ccccc1.O=C(O)C(=O)O`, for which the “hERG current change (%, negative = inhibition) at 1uM” value is -53.9%.

Regarding `Cc1ccc(CN2CCN(Cc3cccc4nccnc34)CC2CCO)cc1` (centres unmarked), the “hERG current change (%, negative = inhibition) at 1uM” value is recorded as -53.3%. The same measure for `N=c1c(S(=O)(=O)c2ccccc2)cc2c(=O)n3ccccc3nc2n1Cc1cccnc1`: 6.5%; for `O=C(COc1ccc2ccc(=O)oc2c1)Nc1nccs1`: 2.46%. `CCN(Cc1ccncc1)C(=O)c1cc(COc2c(F)cccc2F)on1`: the “hERG current change (%, negative = inhibition) at 1uM” value is on record as -8.09%. The value for `CCCn1ncc(CN2CCC(n3nccc3NC(=O)c3ccccc3OC)CC2)c1C` was -73.2%; that for `Cc1ccc(C)c(CN2C(=O)CSc3ccc(C(=O)NCCN4CCOCC4)cc32)c1` was 20.1%.

Turning to `O=C(O)C(=O)O.OCC1CCCCN1CC(O)COC(c1ccc(F)cc1)c1ccc(F)cc1` (centres unmarked), the “hERG current change (%, negative = inhibition) at 1uM” value is listed as -60.9%.

Take `Cc1cc(N2CCN(S(=O)(=O)c3ccc(Br)cc3)CC2)n2ncnc2n1`: the “hERG current change (%, negative = inhibition) at 1uM” value is reported as -84.8%. The same measure for `COC(=O)c1ccc(/C=N/NC(=O)C2CC(=O)N(c3ccc(F)cc3)C2)cc1` (centres unmarked): 16.8%. The same measure for `Cc1cccc(NC(=O)CSc2cccc3cccnc23)c1C`: 13.9%; for `Cc1ccc(OCCCC(=O)Nc2ccc(S(N)(=O)=O)cc2)cc1`: 9.66%; for `COc1cc(NC(=O)c2ccccc2F)c(OC)cc1NC(=O)CN1CCCCC1.Cl`: 1.58%. The same measure for `CN(C)C(=O)CCC(=O)N(C)CC1CCCN(CCc2ccc(F)cc2)C1` (centres unmarked): -0.257%; for `Cl.Fc1ccc(CN2C3=NCCCN3c3ccccc32)cc1`: -32.8%.

Consider `O=C(Cc1ccccc1)N1CCN(c2ccc([N+](=O)[O-])cc2)CC1`, for which the “hERG current change (%, negative = inhibition) at 1uM” value was -36.4%.

As for `O=C1N(Cc2cccnc2)C[C@@H]2C[C@@H](c3cccc(OC4CCCC4)c3)N3CCC[C@@]123`, the “hERG current change (%, negative = inhibition) at 1uM” value is recorded as -53.3%. The same measure for `Cn1c(C(=O)N2CCN(c3ccc(Cl)cc3)CC2)cc2c(=O)[nH]c3ccccc3c21`: -56%; for `CC(C)C(=O)Nc1ccc2c(c1)nc(CCN1CCN(c3ccccn3)CC1)n2C`: 6.24%; for `Cc1cc(C)cc(NC(=O)C(OC(=O)c2cccs2)c2ccccc2)c1` (centres unmarked): 16.7%. The same measure for `CS(=O)(=O)Nc1ccc(C(=O)NCc2ccco2)cc1`: 16.3%. The value for `COc1cc(NC(=S)NCc2cccnc2)cc(OC)c1` was 15.1%; that for `COc1cc(OC)cc(-c2nnc(Nc3nc4c(F)cccc4s3)o2)c1` was 6.96%.

On to `Cc1cc2oc(C(=O)N(Cc3ccccc3)c3ccccn3)cc(=O)c2cc1Cl`, for which the “hERG current change (%, negative = inhibition) at 1uM” value turned out to be 10.6%.

In the case of `Cl.Nc1nc(N2CCN(c3ccccn3)CC2)nc2ccccc12`, the “hERG current change (%, negative = inhibition) at 1uM” value is -52.8%.

`O=C1CC2(CCN(C(=O)c3cccc([N+](=O)[O-])c3)CC2)Oc2ccccc21`: the “hERG current change (%, negative = inhibition) at 1uM” value was -66.7%. The value for `CCOC(=O)COc1ccc(CCNC(C)=O)cc1` was 17.8%; that for `COc1ccc(S(=O)(=O)N2CCCC2CNC(=O)C(=O)Nc2ccc(C)cc2)cc1` (centres unmarked) was -0.606%. As for `COc1ccc(NC(=O)CSc2nnc(Cc3ccc(C)cc3)c(=O)n2N)cc1OC`, the “hERG current change (%, negative = inhibition) at 1uM” value was determined as 4%. With `CCC(=O)N1CCN(c2ccc(NC(=O)COc3ccc(CC)cc3)cc2)CC1`, the “hERG current change (%, negative = inhibition) at 1uM” value is listed as 10.9%. The same measure for `O=C(ONC1=NCCCCC1)c1cccc([N+](=O)[O-])c1`: 11.8%; for `CC1(C)Oc2ccc3ccc(=O)oc3c2C(N2CCCCC2)C1O` (centres unmarked): 0.376%; for `CN1C(CC(=O)c2ccccc2)CCCC1CC(O)c1ccccc1` (centres unmarked): -55.2%. As to `O=c1oc(-c2ccco2)nc2sc3c(c12)CCCC3`, the “hERG current change (%, negative = inhibition) at 1uM” value came to 11.5%. The same measure for `CSc1ccc(-c2nc3cnccn3c2Nc2ccc3c(c2)OCO3)cc1`: 9.9%; for `Cc1ccc2nc(N(CCCN(C)C)C(=O)c3ccco3)sc2c1.Cl`: -9.63%; for `COc1ccc(C(C(O)C(=O)c2c[nH]c3ccccc23)N2CCN(c3ccccc3)CC2)cc1` (centres unmarked): 4.75%.

Regarding `NC(=O)C1CCN(CC(=O)Nc2ccccc2C(=O)NC2CC2)CC1`, the “hERG current change (%, negative = inhibition) at 1uM” value is 10.7%. For `c1nc(Nc2ccc(N3CCOCC3)cc2)c2ccsc2n1`, the “hERG current change (%, negative = inhibition) at 1uM” value is reported as 8.37%. The value for `O=c1c2ccccc2nc(CSc2ncnc3nc[nH]c23)n1-c1cccc(C(F)(F)F)c1` was -2.15%. As for `Cc1cc(C)nc(/N=C(\N)N(Cc2ccccc2)Cc2ccccc2)n1`, the “hERG current change (%, negative = inhibition) at 1uM” value worked out at -31.2%. On to `CCOC(=O)c1ccc(Oc2nc(NC(C)(C)C)nc(N(C)C)n2)cc1`, for which the “hERG current change (%, negative = inhibition) at 1uM” value was 6.02%. The value for `CCOc1ccc(NC(=S)N(CCc2c(C)[nH]c3ccccc23)Cc2cccnc2)cc1` was -4.48%; that for `CCn1cc(C(=O)NCc2ccco2)c2cc(OC)c(OC)cc2c1=O` was -8.54%.

On to `Cc1nc2ccccc2cc1C(=O)Nc1ccccc1Cl`, for which the “hERG current change (%, negative = inhibition) at 1uM” value is 3.5%.

As to `Cc1cc(NS(=O)(=O)c2ccc(NC(=O)COc3ccc(Cl)cc3Cl)cc2)no1`, the “hERG current change (%, negative = inhibition) at 1uM” value is on record as -0.394%. Take `NC(=O)C1CCN(C(=O)N2c3ccccc3Sc3ccccc32)CC1`: the “hERG current change (%, negative = inhibition) at 1uM” value is reported as 0.149%.

For the origin of these results see publication PMC4336329 (PLoS ONE, 2015).
